Experimental data as given in PubChem BioAssay (NCATS).
“And” between values parts separate entries of the source, which are not always exact repeats. Equal entries are not always repeated. Unmarked numbers belong to inactive results. Results filed as inconclusive are left out. A call without a number means that no potency is given here. The source made the active and inactive calls. Unless noted, calls follow the shape of the dose curve; as a rule, active = well fitted curve in the direction sought with a large enough effect; inconclusive = small, poorly fitted or top-dose-only effect, or another doubt; inactive = no such curve, though single readings can be large; an effect the other way counts as inactive or inconclusive.

Assays:
[1] = AP1 Signaling Pathway (AID 357; active = well fitted curve in either direction with a large enough effect, not every such curve was filed as active;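 also: ME-180 reporter cells stimulated with EGF at its EC50 level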); details: ME-180 AP-1-bla reporter, EGF-induced, beta-lactamase ratio, 5 h; at 7.69 µM (top of the series) unless noted
How it was run: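 AP-1-bla ME-180 cells, Opti-MEM + 0.5% dialyzed FBS, plated overnight 37 °C. Cpd titration + EC50 EGF, 5 h 37 °C. CCF4 2.5 h RT; ex 405, em 460/530 ratio → %activity, AC50.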

[2] = target: Cytochrome P450 1A2 (Homo sapiens) (UniProt P05177); assay: p450-cyp1a2 (AID 410; calls by dose curve; also: potency is read from the fitted curve at half-maximal effect)
Chain of Cytochrome P450 1A2 (Homo sapiens) (P05177 whole entry, looked up): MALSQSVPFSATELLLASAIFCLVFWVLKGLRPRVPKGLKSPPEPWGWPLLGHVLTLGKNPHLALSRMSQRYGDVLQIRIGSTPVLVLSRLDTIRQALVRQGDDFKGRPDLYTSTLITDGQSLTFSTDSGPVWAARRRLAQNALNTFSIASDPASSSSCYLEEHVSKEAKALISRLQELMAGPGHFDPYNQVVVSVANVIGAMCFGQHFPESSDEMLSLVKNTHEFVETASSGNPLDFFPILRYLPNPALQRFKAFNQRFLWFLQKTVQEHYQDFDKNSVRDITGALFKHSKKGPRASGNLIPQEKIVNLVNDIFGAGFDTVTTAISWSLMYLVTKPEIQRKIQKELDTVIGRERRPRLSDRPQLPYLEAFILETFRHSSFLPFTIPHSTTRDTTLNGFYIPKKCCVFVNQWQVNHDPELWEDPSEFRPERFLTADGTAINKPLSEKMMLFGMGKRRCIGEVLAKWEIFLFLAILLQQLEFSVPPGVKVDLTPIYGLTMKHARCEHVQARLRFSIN
How it was run: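 Read-out is luminescence from luciferin produced by CYP1A2 demethylation of Luciferin-ME (100uM, at Km). Detection reagent stopped the 60 min NADPH-dependent reaction; signals were normalized to 57 uM furafylline.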

[3] = NFAT Signaling Pathway (AID 444; active = well fitted curve in either direction with a large enough effect, not every such curve was filed as active;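 also: carbachol stimulus at about its EC50 of 1 µM final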); details: Jurkat NFAT-bla M1, carbachol, beta-lactamase ratio, 5 h; at 7.69 µM (top of the series) unless noted
How it was run: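 Read-out: CCF4 FRET ratio (460 nm/530 nm) after 1 h RT dye loading, used for %activity and AC50 from titration series. Cells: Jurkat NFAT-β-lactamase/M1 line, treated with compound plus 1 uM carbachol for 5 h, 37 °C.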

[4] = Stat Signaling Pathway (AID 446; active = well fitted curve in either direction with a large enough effect, not every such curve was filed as active;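 also: ME-180 cervical cancer cells given 40 pM IL-6 alongside compound; SIE-controlled beta-lactamase reporter measured as 460/530 nm FRET emission ratio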); details: ME-180 (cervical carcinoma) SIE beta-lactamase reporter, IL-6 stimulated, 5 h; at 7.69 µM (top of the series) unless noted
How it was run: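 FRET read-out (405 nm excitation, 460/530 nm emission) of a beta-lactamase reporter under a STAT-inducible element in ME-180 cervical carcinoma cells. Cells with compound receive 40 pM IL-6 for 5 h. Values are normalised to AC90 stimulation and AC90 JAK-inhibitor controls.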

[5] = target: Glucocorticoid receptor (Homo sapiens) (UniProt P04150); assay: GR-GFP Redistribution (AID 450;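 active = compounds whose dose series gives a full or clear partial fitted curve of increased nuclear translocation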; also: potency is read from the fitted curve at half-maximal effect); details: U2OS GR-GFP nuclear translocation, laser cytometry, 2 h
Chain of Glucocorticoid receptor (Homo sapiens) (P04150 whole entry, looked up, the tested form may be a part): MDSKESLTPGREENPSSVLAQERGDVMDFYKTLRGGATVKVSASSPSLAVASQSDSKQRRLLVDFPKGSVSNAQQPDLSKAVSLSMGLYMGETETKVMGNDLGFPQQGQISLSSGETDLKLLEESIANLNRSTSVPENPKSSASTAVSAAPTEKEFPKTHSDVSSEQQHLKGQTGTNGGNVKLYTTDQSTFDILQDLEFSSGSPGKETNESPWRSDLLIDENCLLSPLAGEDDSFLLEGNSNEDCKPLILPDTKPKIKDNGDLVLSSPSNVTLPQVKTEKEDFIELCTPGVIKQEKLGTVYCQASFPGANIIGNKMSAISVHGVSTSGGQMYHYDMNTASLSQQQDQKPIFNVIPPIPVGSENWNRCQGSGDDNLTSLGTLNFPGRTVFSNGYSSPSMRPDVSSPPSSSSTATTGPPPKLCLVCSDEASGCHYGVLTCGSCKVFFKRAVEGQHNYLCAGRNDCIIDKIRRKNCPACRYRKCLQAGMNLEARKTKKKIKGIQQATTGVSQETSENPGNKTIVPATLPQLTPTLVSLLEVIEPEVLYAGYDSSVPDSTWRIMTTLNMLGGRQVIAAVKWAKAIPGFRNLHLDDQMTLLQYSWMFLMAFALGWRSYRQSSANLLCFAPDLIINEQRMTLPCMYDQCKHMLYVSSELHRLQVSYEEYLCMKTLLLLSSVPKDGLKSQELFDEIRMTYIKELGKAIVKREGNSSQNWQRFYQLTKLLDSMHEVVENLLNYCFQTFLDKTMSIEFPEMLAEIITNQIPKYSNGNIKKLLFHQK

[6] = target: Glucocorticoid receptor (Homo sapiens) (UniProt P04150); assay: GR-EFC Redistribution (AID 451; calls by dose curve; also: potency is read from the fitted curve at half-maximal effect); details: CHO-K1 GR-EFC translocation, beta-gal luminescence, 2 h
How it was run: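 Translocation of GR-ED fusion to nuclear EA restores b-gal, read by luminescence after 1 h room-temperature detection. Engineered CHO-K1 biosensor cells, 1,000/well, exposed 2 h at 37 C to titrations up to 46 uM final.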

[7] = target: 3',5'-cyclic-AMP phosphodiesterase 4B (Homo sapiens) (UniProt Q07343); assay: qHTS Assay for Inhibitors of PDE-IV (AID 607; active = well fitted activation curve with a large enough effect in the main read-out, with a control signal flat, not every such curve was filed as active)
Chain of 3',5'-cyclic-AMP phosphodiesterase 4B (Homo sapiens) (Q07343 whole entry, looked up): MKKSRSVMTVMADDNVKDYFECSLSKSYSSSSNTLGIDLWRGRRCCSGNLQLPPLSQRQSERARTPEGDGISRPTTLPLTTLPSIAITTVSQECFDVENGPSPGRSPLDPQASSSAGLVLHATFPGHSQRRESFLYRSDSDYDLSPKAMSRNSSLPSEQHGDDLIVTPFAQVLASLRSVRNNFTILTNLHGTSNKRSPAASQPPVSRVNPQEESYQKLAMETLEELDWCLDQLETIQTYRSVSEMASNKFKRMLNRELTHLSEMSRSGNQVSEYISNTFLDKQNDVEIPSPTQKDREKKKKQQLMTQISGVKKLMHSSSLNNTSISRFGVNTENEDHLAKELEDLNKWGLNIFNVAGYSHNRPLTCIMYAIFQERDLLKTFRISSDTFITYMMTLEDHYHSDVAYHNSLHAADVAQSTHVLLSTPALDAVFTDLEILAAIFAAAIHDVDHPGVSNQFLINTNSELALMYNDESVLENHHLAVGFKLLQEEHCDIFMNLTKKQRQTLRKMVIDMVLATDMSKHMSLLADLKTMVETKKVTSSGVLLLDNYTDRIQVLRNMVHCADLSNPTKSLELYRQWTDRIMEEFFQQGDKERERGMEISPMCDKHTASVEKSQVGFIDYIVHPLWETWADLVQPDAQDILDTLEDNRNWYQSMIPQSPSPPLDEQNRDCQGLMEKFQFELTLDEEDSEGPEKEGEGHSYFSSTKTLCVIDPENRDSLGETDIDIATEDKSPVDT
How it was run: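 Cell-based read-out of cAMP via a modified cyclic nucleotide-gated channel and membrane potential dye (535/590 nm) in HEK293 cells expressing PDE4 endogenously. Compounds tested up to 22.9 uM final; 100 uM RO 20-1724 reference.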

[8] = target: Guanine nucleotide-binding protein G(i) subunit alpha-1 (Homo sapiens) (UniProt P63096); assay: qHTS Assay for Inhibitors of RGS12 GoLoco Motif Activity (Green Fluorophore) (AID 879);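 also: negative values mean loss of peptide binding seen as reduced polarization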
Chain of Guanine nucleotide-binding protein G(i) subunit alpha-1 (Homo sapiens) (P63096 whole entry, looked up): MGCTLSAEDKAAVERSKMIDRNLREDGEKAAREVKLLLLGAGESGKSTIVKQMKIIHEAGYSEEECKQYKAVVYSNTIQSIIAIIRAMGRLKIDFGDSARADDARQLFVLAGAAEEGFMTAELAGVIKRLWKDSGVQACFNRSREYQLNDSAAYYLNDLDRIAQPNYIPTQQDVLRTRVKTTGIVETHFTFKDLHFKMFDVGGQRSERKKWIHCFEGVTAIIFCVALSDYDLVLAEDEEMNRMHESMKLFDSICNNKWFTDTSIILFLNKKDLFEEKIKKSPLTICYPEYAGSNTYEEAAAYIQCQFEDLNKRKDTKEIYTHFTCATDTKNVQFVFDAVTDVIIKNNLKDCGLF
How it was run: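 A drop in FITC polarization marked displacement of the FITC-tagged RGS12 GoLoco peptide (10 nM) from Gαi1 (50 nM). Compounds were incubated 10 min at room temperature in Tris pH 7.5 buffer containing 150 mM NaCl, 0.1 mM GDP and 0.05% NP40; unlabeled peptide titration served as control.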

[9] = qHTS Assay for Identification of Small Molecule Agonists for Thrombopoietin (TPO) Signaling Pathway (AID 917)
How it was run: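 First, Ba/F3 cells with human TPO receptor were held overnight without IL-3. Next, compounds and TPO (26 pM final) were added. After 24 hrs at 37 C, luciferase detection reagent was added and luminescence measured following 10 min at room temperature.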

[10] = target: Muscarinic acetylcholine receptor M1 (Rattus norvegicus) (UniProt P08482); assay: qHTS Assay for Antagonists of Acetylcholine Muscarinic M1 Receptor: Measurement of IP-One Response (AID 944); also: nearly all actives have a fitted effect of over 75% in size
Chain of Muscarinic acetylcholine receptor M1 (Rattus norvegicus) (P08482 whole entry, looked up): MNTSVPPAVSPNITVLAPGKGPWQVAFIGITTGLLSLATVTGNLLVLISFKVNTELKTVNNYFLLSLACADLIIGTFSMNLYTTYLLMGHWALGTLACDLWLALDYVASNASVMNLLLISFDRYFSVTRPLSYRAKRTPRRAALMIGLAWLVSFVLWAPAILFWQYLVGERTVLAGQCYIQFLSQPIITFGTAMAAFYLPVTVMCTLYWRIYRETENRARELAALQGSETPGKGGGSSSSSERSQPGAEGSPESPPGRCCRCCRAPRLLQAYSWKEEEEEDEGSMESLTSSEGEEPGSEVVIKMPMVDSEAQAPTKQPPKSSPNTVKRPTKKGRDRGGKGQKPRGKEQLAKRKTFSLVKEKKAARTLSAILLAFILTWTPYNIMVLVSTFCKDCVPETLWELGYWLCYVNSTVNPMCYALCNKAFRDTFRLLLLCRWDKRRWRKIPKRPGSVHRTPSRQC
How it was run: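 Antagonism was measured as loss of carbachol-driven (EC80) IP1 accumulation in CHO cells carrying rat M1, using a homogeneous IP-One TR-FRET kit read at 620 and 665 nm.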

[11] = target: Pyruvate kinase (Leishmania mexicana) (UniProt Q27686); assay: qHTS Validation Assay for Inhibitors of Leishmania Mexicana Pyruvate Kinase (AID 945)
Chain of Pyruvate kinase (Leishmania mexicana) (Q27686 2-499 E452W): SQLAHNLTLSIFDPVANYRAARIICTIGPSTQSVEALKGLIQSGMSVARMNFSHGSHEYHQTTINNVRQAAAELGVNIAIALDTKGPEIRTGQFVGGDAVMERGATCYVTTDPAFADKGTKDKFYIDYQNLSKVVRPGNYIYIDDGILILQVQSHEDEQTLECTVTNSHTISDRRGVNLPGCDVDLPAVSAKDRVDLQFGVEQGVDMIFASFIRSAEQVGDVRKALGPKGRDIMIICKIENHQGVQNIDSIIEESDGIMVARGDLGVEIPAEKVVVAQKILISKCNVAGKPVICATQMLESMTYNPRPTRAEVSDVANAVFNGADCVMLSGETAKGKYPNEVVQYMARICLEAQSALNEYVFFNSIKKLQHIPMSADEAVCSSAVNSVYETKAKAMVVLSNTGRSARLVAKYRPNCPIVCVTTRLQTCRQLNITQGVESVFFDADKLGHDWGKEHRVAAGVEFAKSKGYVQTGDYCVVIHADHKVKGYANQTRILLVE
How it was run: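 Eight-point qHTS titrations in triplicate, data normalized to DMSO neutral control. Reaction: 0.2 nM LmPYK E451W mutant, 0.5 mM PEP, 0.1 mM ADP, 7 mM MgCl2, pH 7.2, one hour at room temperature; luminescent ATP detection.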

[12] = target: Pyruvate kinase PKM (Homo sapiens) (UniProt P14618); assay: qHTS Assay for Activators of Human Muscle Pyruvate Kinase (AID 954; active = well fitted curve in the direction sought with a large enough effect, not every such curve was filed as active)
Chain of Pyruvate kinase PKM (Homo sapiens) (P14618 whole entry, looked up): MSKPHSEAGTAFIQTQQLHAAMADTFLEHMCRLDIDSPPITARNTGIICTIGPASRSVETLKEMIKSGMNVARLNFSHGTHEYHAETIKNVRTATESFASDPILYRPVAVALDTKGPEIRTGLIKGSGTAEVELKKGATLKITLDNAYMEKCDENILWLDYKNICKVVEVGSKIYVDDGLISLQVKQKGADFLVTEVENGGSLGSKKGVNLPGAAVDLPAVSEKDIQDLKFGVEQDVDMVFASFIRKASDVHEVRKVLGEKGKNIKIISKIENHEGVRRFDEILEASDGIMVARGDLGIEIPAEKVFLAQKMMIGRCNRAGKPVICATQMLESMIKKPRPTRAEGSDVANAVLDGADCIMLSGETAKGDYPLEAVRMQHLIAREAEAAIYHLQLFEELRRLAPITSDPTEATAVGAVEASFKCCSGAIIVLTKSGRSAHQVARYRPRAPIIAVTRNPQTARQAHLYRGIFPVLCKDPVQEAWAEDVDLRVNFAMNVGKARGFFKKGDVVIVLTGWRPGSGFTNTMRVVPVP
How it was run: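 ATP production by PKM2 detected via luciferase luminescence after 1 h room-temperature reaction (0.1 nM enzyme, PEP at Km 0.5 mM, ADP 0.1 mM, pH 7.2 imidazole buffer). Inhibition scaled to no-enzyme control; activation referenced to 0.3 nM enzyme wells.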

[13] = target: Alpha-galactosidase A (Homo sapiens) (UniProt P06280); assay: Counterscreen for Glucocerebrosidase Inhibitors: qHTS Assay for Human alpha-Galactosidase at pH 4.5 (AID 992)
Chain of Alpha-galactosidase A (Homo sapiens) (P06280 whole entry, looked up): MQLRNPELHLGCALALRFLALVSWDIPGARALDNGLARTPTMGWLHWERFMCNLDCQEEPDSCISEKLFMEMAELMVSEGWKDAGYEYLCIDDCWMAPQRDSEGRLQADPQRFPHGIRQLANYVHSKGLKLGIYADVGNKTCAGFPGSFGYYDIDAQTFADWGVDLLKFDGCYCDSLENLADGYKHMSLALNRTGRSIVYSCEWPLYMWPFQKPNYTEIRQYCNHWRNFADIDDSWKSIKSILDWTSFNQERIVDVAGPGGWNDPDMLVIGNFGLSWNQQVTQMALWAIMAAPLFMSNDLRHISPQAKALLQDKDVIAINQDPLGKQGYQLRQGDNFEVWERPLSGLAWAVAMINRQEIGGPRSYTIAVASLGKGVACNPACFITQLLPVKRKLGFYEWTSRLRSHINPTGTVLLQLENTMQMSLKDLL
How it was run: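 Fluorogenic 1536-well qHTS at pH 4.5 (citrate, Tween-20): 2 nM enzyme, 80 uM 4-MU-alpha-galactoside, 20 min room temperature, NaOH/glycine stop. Titration 0.7 nM to 77 uM, data normalized to no-enzyme and full-activity controls, Hill-fitted AC50.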

[14] = target: Mitogen-activated protein kinase 10 (Mus musculus) (UniProt Q61831); assay: JNK3 AlphaScreen Assay (AID 530; active = well fitted curve in either direction with a large enough effect, not every such curve was filed as active;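 also: kinase came from lysate of stimulated human HepG2 cells; signal reports phosphorylation of biotinylated GST-cJun 1-79 at Ser73 with 10 µM ATP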)
How it was run: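 Kinase buffer: 20 mM Tris-HCl pH 7.6, 10 mM MgCl2, 1 mM DTT, 0.1 mM Na3VO4, 0.01% Tween-20; ATP 10 uM. Substrate biotin-GST-cJun(1-79), enzyme from activated HepG2 lysates. Detection by Ser73 phospho-antibody AlphaScreen.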

[15] = target: Cytochrome P450 2D6 (Homo sapiens) (UniProt P10635); assay: qHTS Assay for Inhibitors and Substrates of Cytochrome P450 2D6 (AID 891);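 also: luciferin methyl ether substrate demethylated by CYP2D6 with NADPH regeneration; nearly all actives have a fitted effect of over 60% in size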
Chain of Cytochrome P450 2D6 (Homo sapiens) (P10635 whole entry, looked up): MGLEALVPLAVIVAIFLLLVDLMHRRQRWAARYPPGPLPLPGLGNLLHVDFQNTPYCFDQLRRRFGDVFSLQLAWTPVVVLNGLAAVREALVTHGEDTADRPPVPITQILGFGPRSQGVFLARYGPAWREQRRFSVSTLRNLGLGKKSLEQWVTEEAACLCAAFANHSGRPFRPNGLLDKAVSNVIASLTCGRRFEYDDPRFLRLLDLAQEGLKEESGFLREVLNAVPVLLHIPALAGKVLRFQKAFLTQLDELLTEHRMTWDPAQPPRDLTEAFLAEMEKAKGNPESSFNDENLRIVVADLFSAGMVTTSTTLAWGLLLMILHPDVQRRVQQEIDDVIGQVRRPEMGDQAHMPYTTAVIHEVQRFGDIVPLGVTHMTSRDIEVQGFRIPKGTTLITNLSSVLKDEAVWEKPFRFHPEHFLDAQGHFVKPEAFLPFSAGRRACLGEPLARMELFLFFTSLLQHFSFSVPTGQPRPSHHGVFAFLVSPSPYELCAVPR
How it was run: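 Luminescent read-out of luciferin formed by 5 nM human CYP2D6 demethylating 30 uM Luciferin-ME EGE (Km level) over 60 min at room temperature after NADPH regeneration addition. Data normalized to full inhibition by 1.43 uM quinidine.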

[16] = qHTS Assay for Identification of Small Molecule Antagonists for NFkB Signaling Pathway (AID 895; active = well fitted inhibition curve with a large enough effect in the signal ratio, with a control signal flat, not every such curve was filed as active; the % refers to the signal ratio)
How it was run: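 Beta-lactamase reporter read-out (460 and 530 nm emission ratio, 405 nm excitation, 2 hrs substrate loading RT) after 5 hr stimulation with 10 pM TNF alpha in compound-treated NFkB-bla ME-180 cells in low-serum medium.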

[17] = target: Muscarinic acetylcholine receptor M1 (Rattus norvegicus) (UniProt P08482); assay: qHTS Assay for Antagonists of Acetylcholine Muscarinic M1 Receptor: Kinetic Measurement of Intracellular Calcium Response (AID 943);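 also: Fluo-4 calcium signal as peak divided by basal fluorescence over 4 min; nearly all actives have a fitted effect of over 75% in size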
How it was run: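 Quantitative HTS in CHO-M1 (rat receptor) cells: 10 min compound exposure ahead of 100 nM carbachol, Fluo-4 fluorescence followed 4 min, value expressed as peak-to-basal ratio.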

[18] = target: alpha-glucosidase (Oryza sativa, rice) (UniProt Q653V4); assay: Counterscreen for Glucocerebrosidase Inhibitors: qHTS Assay for Rice alpha-Glucosidase at pH 5.0 (AID 997)
How it was run: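 Endpoint fluorogenic assay at pH 5.0: compounds (0.7 nM to 77 uM) titrated against 4 nM rice enzyme and 400 uM 4-MU-alpha-glucoside for 20 min at room temperature; NaOH/glycine stop, read ex 365/em 440 nm, Hill-fitted AC50.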

SMILES | activity change, negative = inhibition [1] | Potency [2] | activity change, negative = inhibition [3] | activity, negative = inhibition [4] | Potency [5] | Potency [6] [µM] | Potency [7] | outcome [8] | outcome [9] | Potency [10] | outcome [11] | outcome [12] | outcome [13] | Potency [14] | Potency [15] | Potency [16] | Potency [17] | Potency [18]
CCCCCCCCCCCCC/C=C\[C@H](O)[C@H](N)CO | 27.4% [at 38 µM] | 31.6 µM (active) | 1.11% [at 38 µM] | -6.68% [at 38 µM] | > 46 µM | > 46 | inactive | – | – | – | – | – | – | – | – | – | – | –
CNc1ncnc2c1ncn2[C@H]1C[C@@H](OP(=O)(O)O)[C@H](COP(=O)(O)O)O1 | -5.54% [at 38 µM] | inactive | 5.84% [at 38 µM] | -2.5% [at 38 µM] | > 46 µM | > 46 | inactive | inactive | inactive | inactive | inactive | inactive | inactive | – | – | – | – | –
C[C@@]12CCC(=O)C=C1CC[C@H]1[C@H]3CC[C@](O)(C(=O)CO)[C@]3(C)CC[C@@H]12 | 16% [at 38 µM] | inactive | -2.8% [at 38 µM] | -40.3% [at 38 µM] | 0.114 µM (active) | – | inactive | – | – | – | – | – | – | inactive | inactive | – | – | –
Nc1ncnc2c1nc(Br)n2[C@@H]1O[C@H]2COP(=O)(O)O[C@@H]2[C@H]1O | -7.65% [at 38 µM] | inactive | 6.13% [at 38 µM] | 4.8% [at 38 µM] | 2.43 µM (active) | – | inactive | inactive | inactive | inactive | inactive | inactive | inactive | inactive | – | inactive | inactive | inactive
C=C/C(C)=C/[C@]1(C)SC(=O)C(C)=C1O | -3.15% [at 38 µM] | inactive | 11.1% [at 38 µM] | -7.1% [at 38 µM] | > 46 µM | – | inactive | inactive | inactive | inactive | inactive | inactive | inactive | – | – | inactive | inactive | inactive
CC[C@@H]1CN2CCc3cc(OC)c(OC)cc3[C@H]2C[C@@H]1C[C@H]1NCCc2cc(OC)c(OC)cc21 | -115% [at 17.2 µM] (active) | inactive | -120% [at 17.2 µM] (active) | -94.8% [at 17.2 µM] (active) | > 20.6 µM and > 46 µM | – | – | – | – | – | – | – | – | – | inactive | – | – | –
